# Values joined by “and” are separate entries in the source; they are usually repeats but may differ in a detail not shown here. Equal entries are not always repeated. Results filed as inconclusive are left out. A call without a number means that no potency is given here. Active and inactive are the calls of the source. Unless noted, calls follow the shape of the dose curve; as a rule, active = well fitted curve in the direction sought with a large enough effect; inconclusive = small, poorly fitted or top-dose-only effect, or another doubt; inactive = no such curve, though single readings can be large; an effect the other way counts as inactive or inconclusive.
# How the values were obtained:
# [1] = Cell Viability - LYMP1-002 - Assay at 16 hr (AID 948)
# Summary of the method: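 ATP luminescence (CellTiter-Glo) was measured after 16 hr compound exposure at 37 C of 2500 lymphoblastoid LYMP1-002 cells per well. Concentration-response curves were fitted with the Hill equation to give AC50.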
# [2] = MultiTox-Fluor Cytotoxicity Assay - LYMP1-002 - Live Cells (AID 955); also: potency is read from the fitted curve at half-maximal effect
# Summary of the method: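 Human lymphoblastoid LYMP1-002 cells, 2500/well in complete medium, rested 5 hr at 37 C, then exposed to compounds for 16 hr at 37 C. Live-cell protease cleavage of GF-AFC read by fluorescence (Ex/Em 405/510) after 60 min at room temperature; AC50 from Hill fits.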
# [3] = MultiTox-Fluor Cytotoxicity Assay - LYMP1-002 - Dead Cells (AID 960); also: nearly all actives have a fitted effect of over 60% in size; also: potency is read from the fitted curve at half-maximal effect
# Summary of the method: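 Human lymphoblastoid cells (LYMP1-002), 2500/well in complete medium, were exposed to compounds for 16 hr at 37 C. Dead-cell protease activity was read as bis-AAF-R110 fluorescence (Ex/Em 485/520), normalized to DMSO and 15 uM tetraoctylammonium bromide; AC50 from Hill fits.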
# [4] = MultiTox-Fluor Cytotoxicity Assay - LYMP1-003 - Dead Cells (AID 961); also: nearly all actives have a fitted effect of over 70% in size; also: potency is read from the fitted curve at half-maximal effect
# Summary of the method: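 LYMP1-003 human lymphoblastoid cells (2500/well) exposed to compound 16 h at 37 C in complete medium; dead-cell protease read with bis-AAF-R110 fluorescence (Ex/Em 485/520) after 60 min at room temperature. Normalized to DMSO and 15 uM tetraoctylammonium bromide; AC50 from Hill fit.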
# [5] = MultiTox-Fluor Cytotoxicity Assay - LYMP1-003 - Live Cells (AID 962); also: potency is read from the fitted curve at half-maximal effect
# Summary of the method: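 LYMP1-003 human lymphoblastoid cells (2500/well) in complete medium were preincubated 5 hr at 37 C, then exposed to compounds for 16 hr at 37 C. Live-cell protease cleavage of GF-AFC read by fluorescence (Ex/Em 405/510); AC50 from Hill fits.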
# [6] = Cell Viability - LYMP1-003 - Assay at 24 hr (AID 963)
# Summary of the method: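 Human lymphoblastoid LYMP1-003 cells (2500/well) were rested 5 hr at 37 C, then exposed to compounds in complete medium for 24 hr at 37 C. Cellular ATP was quantified by CellTiter-Glo luminescence, and AC50 values came from Hill fits of concentration-response data.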
# [7] = Cell Viability - LYMP1-003 - Assay at 40 hr (AID 964); also: nearly all actives have a fitted effect of over 60% in size; also: potency is read from the fitted curve at half-maximal effect
# Summary of the method: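 Human lymphoblastoid LYMP1-003 cells, 2500/well in complete medium, rested 5 hr at 37 C, then exposed to compounds for 40 hr at 37 C. Viability read as intracellular ATP by CellTiter-Glo luminescence; AC50 from Hill fits of concentration-response data.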
# [8] = Cell Viability - LYMP2-003 (AID 965);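 also: cells exposed to compounds for 24 h before reading; nearly all actives have a fitted effect of over 50% in size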; also: potency is read from the fitted curve at half-maximal effect
# Summary of the method: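 CellTiter-Glo luminescence quantified ATP loss after 24 h compound treatment of LYMP2-003 lymphoblastoid cells at 37 C. Titration series were fitted with the standard Hill equation to give AC50.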
# [9] = Cell Viability - LYMP2-009 (AID 968); also: nearly all actives have a fitted effect of over 55% in size; also: potency is read from the fitted curve at half-maximal effect
# [10] = Cell Viability - LYMP2-011 (AID 969); also: nearly all actives have a fitted effect of over 60% in size; also: potency is read from the fitted curve at half-maximal effect
# Summary of the method: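 Human lymphoblastoid cells (2500/well) were plated in complete medium, preincubated 5 hr at 37 C, then exposed to compounds for 24 hr at 37 C. Intracellular ATP was read by CellTiter-Glo luminescence, and AC50 came from Hill-equation concentration-response fits.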
# [11] = Cell Viability - LYMP2-013 (AID 970); also: nearly all actives have a fitted effect of over 55% in size; also: potency is read from the fitted curve at half-maximal effect
# Summary of the method: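 Human lymphoblastoid cells, 2500/well, were preincubated 5 hr at 37 C, then treated with compounds for 24 hr at 37 C in complete medium. Intracellular ATP was read by CellTiter-Glo luminescence; AC50 from Hill-equation fits of concentration-response data.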
# [12] = Cell Viability - LYMP2-015 (AID 971); also: nearly all actives have a fitted effect of over 55% in size; also: potency is read from the fitted curve at half-maximal effect
# Summary of the method: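 Human lymphoblastoid cells (2500/well) in complete medium were preincubated 5 hr at 37 C, then compound-treated 24 hr at 37 C. Intracellular ATP was read by CellTiter-Glo luminescence after 30 min at room temperature; AC50 came from Hill-equation concentration-response fits.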
# [13] = Cell Viability - LYMP2-017 (AID 972); also: nearly all actives have a fitted effect of over 55% in size; also: potency is read from the fitted curve at half-maximal effect
# Summary of the method: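 Human lymphoblastoid cells (2500/well) were seeded in complete medium, held 5 hr at 37 C, then exposed to compounds for 24 hr at 37 C. Intracellular ATP was read by CellTiter-Glo luminescence after 30 min at room temperature, with AC50 values from Hill-equation fits.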
# [14] = Cell Viability - LYMP2-021 (AID 974); also: potency is read from the fitted curve at half-maximal effect
# Summary of the method: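 Human lymphoblastoid cells (2500/well) were preincubated 5 hr at 37 C, then exposed to compounds for 24 hr at 37 C in complete medium. Intracellular ATP was read by CellTiter-Glo luminescence; AC50 came from Hill-equation fits of concentration-response data.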
# [15] = Cell Viability - LYMP2-023 (AID 975); also: nearly all actives have a fitted effect of over 55% in size; also: potency is read from the fitted curve at half-maximal effect
# Summary of the method: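 Human lymphoblastoid cells (2500/well) were preincubated 5 hr at 37 C, then exposed to compounds for 24 hr at 37 C in complete medium. Cellular ATP was read by CellTiter-Glo luminescence, and AC50 came from Hill-equation fits.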
# [16] = target: Pyruvate kinase PKM (Homo sapiens) (UniProt P14618); experiment: qHTS Assay for Activators of Human Muscle Pyruvate Kinase (AID 954; active = well fitted curve in the direction sought with a large enough effect, not every such curve was filed as active)
# Sequence of Pyruvate kinase PKM (Homo sapiens) (P14618 whole entry, looked up): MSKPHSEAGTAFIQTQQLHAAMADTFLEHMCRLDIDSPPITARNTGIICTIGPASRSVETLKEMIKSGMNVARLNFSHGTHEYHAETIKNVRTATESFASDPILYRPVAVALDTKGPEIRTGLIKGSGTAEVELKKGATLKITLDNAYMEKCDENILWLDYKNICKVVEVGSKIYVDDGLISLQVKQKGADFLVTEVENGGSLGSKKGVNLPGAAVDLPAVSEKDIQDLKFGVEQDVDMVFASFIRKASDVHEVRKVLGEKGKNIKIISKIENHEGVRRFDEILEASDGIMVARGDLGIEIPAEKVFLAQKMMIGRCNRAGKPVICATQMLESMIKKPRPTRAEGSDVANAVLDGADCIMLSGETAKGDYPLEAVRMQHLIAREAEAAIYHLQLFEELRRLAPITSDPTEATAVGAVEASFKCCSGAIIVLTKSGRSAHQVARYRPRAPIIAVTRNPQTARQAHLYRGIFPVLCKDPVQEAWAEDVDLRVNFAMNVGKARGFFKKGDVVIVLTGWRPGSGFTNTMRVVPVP
# Summary of the method: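 Purified human PKM2 (0.1 nM) with 0.5 mM PEP (Km) and 0.1 mM ADP in 50 mM imidazole pH 7.2, KCl, MgCl2, 1 h at room temperature; ATP formed read by coupled luciferase luminescence. Normalized to no-enzyme/110 uM thiadiazolimine inhibition; 0.3 nM enzyme column for activation.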
# [17] = target: Alpha-galactosidase (Coffea arabica) (UniProt Q42656); experiment: Counterscreen for Glucocerebrosidase Inhibitors: qHTS Assay for Coffee Bean alpha-Galactosidase at pH 4.5 (AID 957); also: series mostly up to about 77 µM
# Sequence of Alpha-galactosidase (Coffea arabica) (Q42656 whole entry, looked up): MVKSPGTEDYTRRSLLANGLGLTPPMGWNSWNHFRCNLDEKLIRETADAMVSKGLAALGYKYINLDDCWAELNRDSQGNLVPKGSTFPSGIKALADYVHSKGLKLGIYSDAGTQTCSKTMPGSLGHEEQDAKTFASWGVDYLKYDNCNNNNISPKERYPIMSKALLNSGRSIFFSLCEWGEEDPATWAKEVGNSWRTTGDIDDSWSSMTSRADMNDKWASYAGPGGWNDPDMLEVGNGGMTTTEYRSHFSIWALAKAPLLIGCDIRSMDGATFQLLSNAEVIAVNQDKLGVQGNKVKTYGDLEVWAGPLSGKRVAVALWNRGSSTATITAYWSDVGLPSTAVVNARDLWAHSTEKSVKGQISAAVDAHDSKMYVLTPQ
# Summary of the method: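 Green coffee bean enzyme (2 nM final) was incubated with compounds (0.7 nM to 77 uM) and 4-methylumbelliferyl alpha-D-galactopyranoside (80 uM final) in 50 mM citric acid, 0.005% Tween-20, pH 4.5, 20 min at room temperature; AC50 from Hill fits.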
# [18] = Cell Viability - LYMP2-004 (AID 966); also: nearly all actives have a fitted effect of over 65% in size; also: potency is read from the fitted curve at half-maximal effect
# Summary of the method: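 Human lymphoblastoid cells (2500/well) in complete medium were treated with compounds for 24 hr at 37 C, then intracellular ATP was measured by CellTiter-Glo luminescence. AC50 values came from Hill-equation fits of concentration-response data.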
# [19] = Cell Viability - LYMP2-005 (AID 967); also: potency is read from the fitted curve at half-maximal effect
# Summary of the method: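 LYMP2-005 human lymphoblastoid cells (2500/well) were treated with compounds for 24 h at 37 C. Intracellular ATP was then measured by CellTiter-Glo luminescence after 30 min at room temperature. AC50 values came from Hill-equation fits of qHTS concentration-response data.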
# [20] = target: Pyruvate kinase (Leishmania mexicana) (UniProt Q27686); experiment: qHTS Validation Assay for Activators of Leishmania Mexicana Pyruvate Kinase (AID 959); conditions: purified L. mexicana pyruvate kinase, enzyme activity
# Sequence of Pyruvate kinase (Leishmania mexicana) (Q27686 2-499 E452W): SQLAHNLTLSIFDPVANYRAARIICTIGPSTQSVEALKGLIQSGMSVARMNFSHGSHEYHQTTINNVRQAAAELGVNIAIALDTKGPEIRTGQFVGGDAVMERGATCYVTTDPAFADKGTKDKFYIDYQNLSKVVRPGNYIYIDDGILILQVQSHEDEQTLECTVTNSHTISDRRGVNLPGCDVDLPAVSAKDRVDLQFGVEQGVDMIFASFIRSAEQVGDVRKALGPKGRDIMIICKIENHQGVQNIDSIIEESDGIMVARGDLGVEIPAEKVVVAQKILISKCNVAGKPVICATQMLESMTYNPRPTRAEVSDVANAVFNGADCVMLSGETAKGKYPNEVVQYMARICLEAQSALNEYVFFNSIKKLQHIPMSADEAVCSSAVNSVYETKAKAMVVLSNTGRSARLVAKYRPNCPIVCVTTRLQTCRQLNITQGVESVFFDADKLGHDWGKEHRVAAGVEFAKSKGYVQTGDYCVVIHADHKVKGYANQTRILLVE
# Summary of the method: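 An endpoint luciferase assay: 0.2 nM LmPYK E451W turns over 0.5 mM PEP with 0.1 mM ADP for 1 h at room temperature, pH 7.2, before PKLight addition. Values are normalized to DMSO-only wells.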
smiles,measurement,setting,value
N[C@@H](Cc1ccc(N(CCCl)CCCl)cc1)C(=O)O,outcome,[1],inactive
same,Potency,[2],inactive
same,Potency,[3],inactive
same,Potency,[4],inactive
same,Potency,[5],inactive
same,outcome,[6],inactive
same,Potency,[7],inactive
same,Potency,[8],31.6 µM (active)
same,Potency,[9],39.8 µM (active)
same,Potency,[10],39.8 µM (active)
same,Potency,[11],39.8 µM (active)
same,Potency,[12],31.6 µM (active)
same,Potency,[13],39.8 µM (active)
same,Potency,[14],39.8 µM (active)
same,Potency,[15],39.8 µM (active)
CCCN1CCC[C@@H]2Cc3[nH]ncc3C[C@H]21,outcome,[16],inactive
same,outcome,[17],inactive
CCCN1CCC[C@@H]2Cc3nc(N)ncc3C[C@H]21,outcome,[16],inactive
same,outcome,[17],inactive
CCCC(C)(COC(N)=O)COC(=O)NC(C)C (stereo unspecified),outcome,[1],inactive
same,outcome,[16],inactive
same,Potency,[2],inactive
same,Potency,[3],inactive
same,Potency,[4],inactive
same,Potency,[5],inactive
same,outcome,[6],inactive
same,Potency,[7],inactive
same,Potency,[8],inactive
same,Potency,[18],inactive
same,Potency,[19],inactive
same,Potency,[9],inactive
same,Potency,[10],inactive
same,Potency,[11],inactive
same,Potency,[12],inactive
same,Potency,[13],inactive
same,Potency,[14],inactive
same,Potency,[15],inactive
Oc1ccccc1-c1ccccc1,outcome,[1],inactive
same,Potency,[2],inactive
same,Potency,[3],inactive
same,Potency,[4],inactive
same,Potency,[5],inactive
same,outcome,[6],inactive
same,Potency,[7],inactive
same,Potency,[8],inactive
same,Potency,[18],inactive
same,Potency,[19],inactive
same,Potency,[9],inactive
same,Potency,[10],inactive
same,Potency,[11],inactive
same,Potency,[12],inactive
same,Potency,[13],inactive
same,Potency,[14],inactive
same,Potency,[15],inactive
O=c1[nH]c2ccccc2n1CCCN1CCC(n2c(=O)[nH]c3cc(Cl)ccc32)CC1,outcome,[16],inactive
O=c1[nH]c2ccccc2n1C1CCN(CCCC(c2ccc(F)cc2)c2ccc(F)cc2)CC1,outcome,[16],inactive
same,outcome,[17],inactive
Clc1ccc(COC(Cn2ccnc2)c2ccc(Cl)cc2Cl)cc1 (stereo unspecified),outcome,[1],inactive
same,Potency,[2],inactive
same,Potency,[4],63.1 µM (active)
same,Potency,[5],inactive
same,outcome,[6],inactive
same,Potency,[8],inactive
same,Potency,[10],79.4 µM (active)
same,Potency,[12],inactive
Nc1ccncc1,outcome,[16],inactive
C[C@]12C/C(=C/O)C(=O)C[C@@H]1CC[C@@H]1[C@@H]2CC[C@@]2(C)[C@H]1CC[C@]2(C)O,outcome,[1],inactive
same,Potency,[5],inactive
same,outcome,[6],inactive
same,Potency,[19],inactive
same,Potency,[14],63.1 µM (active)
OCCOc1ccccc1,outcome,[1],inactive
same,Potency,[2],inactive
same,Potency,[3],inactive
same,Potency,[4],inactive
same,Potency,[5],inactive
same,outcome,[6],inactive
same,Potency,[7],inactive
same,Potency,[8],inactive
same,Potency,[18],inactive
same,Potency,[9],inactive
same,Potency,[10],inactive
same,Potency,[11],inactive
same,Potency,[12],inactive
same,Potency,[13],inactive
same,Potency,[14],inactive
same,Potency,[15],inactive
NN=C(N)N,outcome,[16],inactive
Cc1ncc(CNC(=O)N(CCCl)N=O)c(N)n1,outcome,[16],inactive
c1ccc(C2CC2)c(OCC2=NCCN2)c1,outcome,[16],inactive
same,outcome,[17],inactive
CN1C[C@H](CNC(=O)OCc2ccccc2)C[C@@H]2c3cccc4c3c(cn4C)C[C@H]21,outcome,[16],inactive
same,outcome,[17],inactive
same,Potency,[20],12.6 µM (active)
Oc1cccc2cccnc12,Potency,[2],inactive
same,Potency,[3],15.8 µM (active)
same,Potency,[7],31.6 µM (active) and 39.8 µM (active)
same,Potency,[8],12.6 µM (active)
same,Potency,[18],15.8 µM (active) and 12.6 µM (active)
same,Potency,[9],10 µM (active)
same,Potency,[11],15.8 µM (active)
same,Potency,[12],12.6 µM (active)
same,Potency,[13],12.6 µM (active) and 10 µM (active)
same,Potency,[15],25.1 µM (active)
CC(=O)Oc1ccccc1C(=O)Nc1ncc([N+](=O)[O-])s1,Potency,[2],25.1 µM (active)
same,Potency,[3],25.1 µM (active)
same,Potency,[4],39.8 µM (active)
same,Potency,[5],39.8 µM (active)
same,Potency,[7],12.6 µM (active)
same,Potency,[19],31.6 µM (active)
same,Potency,[10],50.1 µM (active)
same,Potency,[11],39.8 µM (active)
same,Potency,[14],39.8 µM (active)
CC(COc1ccccc1)N(CCCl)Cc1ccccc1 (stereo unspecified),Potency,[9],39.8 µM (active)
same,Potency,[10],50.1 µM (active)
same,Potency,[11],39.8 µM (active)
same,Potency,[12],39.8 µM (active)
same,Potency,[13],39.8 µM (active)
same,Potency,[14],50.1 µM (active)
same,Potency,[15],50.1 µM (active)
CN(C)CCC=C1c2ccccc2CCc2ccccc21,Potency,[12],31.6 µM (active)

# — PubChem BioAssay (NCATS)
